Rows were chosen to be rich in hits. Some 0.8% of all compounds tested hit in one or more screens of this group.
FEN1 inh: blocks human flap endonuclease 1; AID 588795; Recombinant FEN1 flap cleavage, fluorescence, 15 min; Potency, µM (top dose mostly 114 µM), for the others: at the highest dose activity change, negative = inhibition, most hits filed as inhibitors; 0.35% of 390,000 active; further: potency means the concentration at half of the fitted maximal effect; nearly all actives have a fitted effect of over 65% in size
Target sequence (P39748 whole entry, looked up): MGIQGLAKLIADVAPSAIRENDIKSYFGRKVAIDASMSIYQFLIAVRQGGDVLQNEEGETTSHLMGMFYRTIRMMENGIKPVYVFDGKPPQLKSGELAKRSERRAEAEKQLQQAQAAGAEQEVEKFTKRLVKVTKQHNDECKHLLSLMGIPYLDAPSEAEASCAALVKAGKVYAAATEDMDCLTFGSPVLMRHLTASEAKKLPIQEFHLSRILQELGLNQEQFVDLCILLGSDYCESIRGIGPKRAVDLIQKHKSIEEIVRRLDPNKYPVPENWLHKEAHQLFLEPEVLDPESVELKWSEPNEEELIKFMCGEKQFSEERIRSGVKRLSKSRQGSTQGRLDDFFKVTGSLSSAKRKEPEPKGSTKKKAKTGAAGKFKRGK
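Read-out was taken twice, immediately and after 15 min, following addition of 50 nM substrate to 10 nM FEN1 that had sat with test compound for 15 min at room temperature. Curves came from a four-parameter Hill model.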
APE1 inh-1: blocks human APE1 abasic DNA cleavage; P27695; recombinant APE1, TAMRA/BHQ-2 abasic DNA cleavage fluorescence; Potency, µM (highest dose often 65.8 µM), inactives show at the top dose activity change, negative = inhibition, actives largely listed as inhibitors; 0.35% of 350,000 active;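 further: potency means the concentration at half of the fitted maximal effect; plate controls were vehicle for no effect and reference inhibitor for full effect; nearly all actives have a fitted effect of over 55% in size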
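Enzyme (0.75 nM final) and test compound are incubated 15 min at room temperature before adding 50 nM quenched THF abasic-site duplex. Cleavage dequenches TAMRA, followed at 525/598 nm over three reads one minute apart.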
Tb PGK inh: blocks T. brucei phosphoglycerate kinase | P07378 | PGK/GAPDH coupled, Kinase-Glo luminescence, 60 min | Potency, µM (doses to about 57.5 µM), for inactives: at the top dose activity change, negative = inhibition, actives largely listed as inhibitors | 0.043% of 380,000 active; further: potency means the concentration at half of the fitted maximal effect; nearly all actives have a fitted effect of over 60% in size
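Luminescent ATP detection (Kinase-Glo Plus) follows a 60-minute room-temperature incubation, with wells lacking PGK as controls. Buffer: 100 mM TEA (pH 7.6), 5 mM MgCl2, 0.01% Tween-20. Coupling enzyme GAPDH (100 nM final) supplies unstable 1,3-BPG in-well.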
PI4K2A block: PI4K2A (human) kinase inhibition; Q9BTU6; activity change, negative = inhibition, % at 76.9 µM; 0.13% of 420,000 active; purified PI4K2A, ADP-Glo luminescence, 1 h; stronger effect = lower value; in the data active means activity change below about -50%; inconclusive means mostly about -30% to -49%;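 further: -100% = wells without enzyme as full effect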
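Compounds are screened against recombinant PI4K2A using PI as substrate and ATP, the latter dispensed at 300 microM. Reactions run one hour at ambient temperature before ADP-Glo detection; full inhibition defined by wells lacking enzyme.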
Tb PFK inh: inhibitors of T. brucei phosphofructokinase; AID 485367; Potency, µM (doses to about 57.5 µM), without a hit: at the top dose activity, negative = inhibition, most hits filed as inhibitors; T. brucei PFK, ADP-Glo luminescence; 0.17% of 330,000 active; O15648;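 further: potency means the concentration at half of the fitted maximal effect; 0% = uninhibited 1x PFK enzyme wells and -100% = no-enzyme wells; nearly all actives have a fitted effect of over 60% in size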
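ADP-Glo luminescence quantified ADP after 45 min at room temperature, with 1.25 nM T. brucei PFK, 0.1 mM ATP and 0.5 mM fructose-6-phosphate in pH 8.0 TEA buffer. qHTS titrations up to 57 µM; curves classified by quality.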
TDP1 inh: inhibitors of human tyrosyl-DNA phosphodiesterase TDP1. Q9NUW8. recombinant TDP1, AlphaScreen DNA substrate cleavage. Potency, µM (highest dose often 130 µM), inactives show at the highest dose activity change, negative = inhibition, usual class: inhibitors. 0.28% of 350,000 active. AID 485290; further: potency means the concentration at half of the fitted maximal effect; nearly all actives have a fitted effect of over 40% in size
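Recombinant E. coli-expressed Tdp1 (1 nM) preincubated with compound 15 min at RT, then 5'-biotin/3'-phosphotyrosine-FITC DNA substrate (15 nM) added for 5 min. AlphaScreen beads (10 ug/ml) added, 10 min RT; tyrosine-FITC cleavage read as signal loss.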
DNA dye displace: counter-screen for APE1 inhibitors: DNA dye displacement. 7% of 480 active. Potency, µM (highest dose often 28.5 µM), for inactives: at the highest dose activity change, negative = inhibition, hits mostly inhibitors. shares compounds with APE1 inh-1. AID 2564. DNA fluorescent dye displacement counterscreen, fluorescence;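 further: loss of thiazole orange fluorescence as the dye is displaced from duplex DNA; potency means the concentration at half of the fitted maximal effect; 0% = ThO with dsDNA and no compound and -100% = ThO without dsDNA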
Endo IV inh: counter-screen for APE1 inhibitors: inhibitors of E. coli endonuclease IV; shares compounds with APE1 inh-1; E. coli Endo IV, fluorogenic AP-site DNA cleavage; Potency, µM (highest dose often 27.1 µM), for inactives: at the highest dose activity change, negative = inhibition, most hits filed as inhibitors; 4% of 560 active; AID 2565;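 further: potency means the concentration at half of the fitted maximal effect; plate controls were uninhibited enzyme wells for no effect and no enzyme buffer wells for full effect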
APE1 inh-2: confirmation of inhibitors of human APE1 endonuclease. shares compounds with APE1 inh-1. purified APE1, fluorogenic abasic-site DNA cleavage. Potency, µM (top dose mostly 57.1 µM), inactives show at the top dose activity change, negative = inhibition, most hits filed as inhibitors. 44% of 750 active. AID 2572; further: potency means the concentration at half of the fitted maximal effect; nearly all actives have a fitted effect of over 30% in size
APE1 FP inh: APE1 (human) DNA binding inhibition, fluorescence polarization | shares compounds with APE1 inh-1 | 7% of 480 active | Potency, µM (series often up to 28.5 µM), for inactives: top-dose activity, negative = inhibition, most hits filed as inhibitors | APE1 binding to TAMRA-labelled double-stranded DNA, fluorescence polarization displacement | AID 2573; further: potency means the concentration at half of the fitted maximal effect
Numbers without * were called inactive; [ ] = another dose, or the depositor's remark. Unless noted, the call rests on the fitted dose curve; in most records, active means well fitted curve in the direction sought with a large enough effect; inconclusive means small, poorly fitted or top-dose-only effect, or another doubt; inactive means no such curve, though single readings can be large; an effect the other way counts as inactive or inconclusive. Unless noted, on the % scale 0 is the no-effect control and ±100 the full control effect.

How did COc1ccc(OC)c(NC(=O)c2noc3c2CCCC3)c1 do in these assays?
FEN1 inh: inconclusive; Tb PGK inh: inactive; PI4K2A block: -3; TDP1 inh: -2%

What do the screens show for `O=C(c1ccco1)N1CCNCC1`?
PI4K2A block: 0

What do the screens show for `O=C(O)c1ccc(COc2ccccc2/C=C2\NC(=O)N(Cc3ccc(F)cc3)C2=O)cc1`?
FEN1 inh: inconclusive; APE1 inh-1: -1%; Tb PGK inh: -6%; PI4K2A block: 3; Tb PFK inh: 0%; TDP1 inh: -5%

Results for O=C1C(=Cc2cccn2-c2ccccc2)C(=O)c2ccccc21 ?
FEN1 inh: -1%; APE1 inh-1: -13%; Tb PGK inh: 0%; PI4K2A block: -2; Tb PFK inh: 0%; TDP1 inh: 4%

How did COc1c(CC=C(C)C)cc(C2CC(=O)c3c(O)cc(O)cc3O2)cc1CC=C(C)C (configuration not stated) do in these assays?
FEN1 inh: inconclusive; APE1 inh-1: -1%; Tb PGK inh: -2%; PI4K2A block: 0; Tb PFK inh: -1%

How did Cc1ccc2nc(CSc3nnc(-c4ccco4)o3)cc(=O)n2c1 do in these assays?
FEN1 inh: 9%; APE1 inh-1: 22µM*; Tb PGK inh: -3%; PI4K2A block: -4; Tb PFK inh: inconclusive; TDP1 inh: 18µM*; DNA dye displace: -7%; Endo IV inh: 4%; APE1 inh-2: -22%; APE1 FP inh: -4%

How did COC(=O)c1ccc(=O)c2nc3/c(=C/O)c(O)cc(=O)c3[nH]c12 do in these assays?
FEN1 inh: 40µM*; APE1 inh-1: inconclusive; Tb PGK inh: -8%; PI4K2A block: -20; Tb PFK inh: -18%; TDP1 inh: inconclusive; DNA dye displace: inconclusive; Endo IV inh: inconclusive; APE1 inh-2: inconclusive; APE1 FP inh: -28%

How did O=C1c2ccccc2C(=O)N1c1cccc2ncccc12 do in these assays?
TDP1 inh: 2%

What do the screens show for `O=C(O)CN1C(=O)/C(=C/c2ccc(-c3cccc(Cl)c3)o2)SC1=S`?
TDP1 inh: 5%

Results for CNc1cc(OC)c(C(=O)N[C@H]2CCN(Cc3ccccc3)[C@H]2C)cc1Cl ?
APE1 inh-1: -5%

Results for Nc1cc2nc[nH]c2cc1N ?
FEN1 inh: -13%; APE1 inh-1: -7%; Tb PGK inh: -7%; PI4K2A block: -2; Tb PFK inh: 29%; TDP1 inh: 79µM*; APE1 inh-2: inconclusive
